In PubChem BioAssay (NCATS):
Inconclusive results are not listed. Active and inactive are the calls of the source. Unless noted, the call rests on the fitted dose curve; in most records, active means well fitted curve in the direction sought with a large enough effect; inconclusive means small, poorly fitted or top-dose-only effect, or another doubt; inactive means no such curve, though single readings can be large; an effect the other way counts as inactive or inconclusive.

What was measured:
[1] = Cellular Toxicity (caspase-3) Hek293 (AID 664);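 further: cells exposed to compound for 16 h at 37 °C before readout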
In short: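 Concentration-response qHTS: caspase 3/7 activation measured by luminescent aminoluciferin substrate cleavage after 16 h compound exposure of Hek 293 cells. AC50 from Hill equation, with DMSO as basal and 100 uM tamoxifen as 100%.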

[2] = Cellular Toxicity (caspase-3) N2a (AID 665);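 further: compound exposure lasted 16 h at 37 °C before readout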
In short: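 Caspase-3/7 activation measured as luminescence from Caspase-Glo reagent (1 h, room temperature) after 16 h compound exposure of mouse N2a cells. AC50 values from Hill-equation concentration-response, scaled between DMSO and 10 uM staurosporine.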

[3] = Cellular Toxicity (caspase-3) NIH 3T3 (AID 666);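 further: caspase signal read after 16 h compound exposure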
In short: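 Caspase-Glo 3/7 luminescence reported caspase activation in 1000 NIH 3T3 cells/well after 16 h compound exposure at 37 C. DMSO set basal and 100 uM tamoxifen set 100% stimulation; concentration-response modeled with the Hill equation for AC50.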

[4] = Cellular Toxicity (caspase-3) Renal Proximal Tubule (AID 667);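 further: cells exposed to compound for 16 hours at 37 °C before detection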
In short: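 Primary rat proximal tubule cells, 1000/well, 5 h plating at 37 °C, then compound 16 h at 37 °C. Caspase-Glo 3/7 reagent, 1 h RT, luminescence. Normalized to DMSO (basal) and 10 uM staurosporine (100%); Hill-fit AC50.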

[5] = target: Cytochrome P450 3A4 (Homo sapiens) (UniProt P08684); assay: qHTS Assay for Inhibitors and Substrates of Cytochrome P450 3A4 (AID 884); further: series mostly up to about 57 µM; nearly all actives have a fitted effect of over 50% in size
Chain of Cytochrome P450 3A4 (Homo sapiens) (P08684 whole entry, looked up): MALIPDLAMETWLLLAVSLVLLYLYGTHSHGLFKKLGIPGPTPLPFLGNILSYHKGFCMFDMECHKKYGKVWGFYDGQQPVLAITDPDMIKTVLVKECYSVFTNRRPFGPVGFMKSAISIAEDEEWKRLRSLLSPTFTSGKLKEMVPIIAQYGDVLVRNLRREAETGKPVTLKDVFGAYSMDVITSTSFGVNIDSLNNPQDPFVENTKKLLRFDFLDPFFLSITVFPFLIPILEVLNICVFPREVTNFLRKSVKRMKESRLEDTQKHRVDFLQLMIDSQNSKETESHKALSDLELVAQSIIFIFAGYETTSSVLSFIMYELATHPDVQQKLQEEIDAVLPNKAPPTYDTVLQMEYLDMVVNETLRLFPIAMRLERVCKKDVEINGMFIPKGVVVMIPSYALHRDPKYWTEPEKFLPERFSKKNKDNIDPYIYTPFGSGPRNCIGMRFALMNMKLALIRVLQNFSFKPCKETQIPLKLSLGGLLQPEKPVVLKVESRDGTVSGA
In short: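 Luminescent readout of luciferin produced by CYP3A4 (20 nM) dealkylation of Luciferin-PPXE, 25 uM (its KM). NADPH-driven reaction ran 60 min at RT after 10 min compound preincubation; data scaled to 57 uM ketoconazole as 100% inhibition.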

[6] = Cell Viability - LYMP2-001 (AID 921); further: series mostly up to about 92 µM; nearly all actives have a fitted effect of over 70% in size
In short: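 Human lymphoblastoid cells (Coriell), 2500 per well, were preincubated 5 hr at 37 C, then exposed to compounds in complete medium for 24 hr at 37 C. Cellular ATP was read by CellTiter-Glo luminescence; AC50 from Hill fits of concentration-response data.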

[7] = MultiTox-Fluor Cytotoxicity Assay - LYMP1-001 - Dead Cells (AID 946)
In short: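 AC50 from Hill fit of concentration-response; data normalized to DMSO (basal) and 15 uM tetraoctylammonium bromide (100%). LYMP1-001 lymphoblastoid cells, 2500/well, 16 hr compound at 37 C; dead-cell protease fluorescence, Ex/Em 485/520.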

[8] = MultiTox-Fluor Cytotoxicity Assay - LYMP1-001 - Live Cells (AID 947)
[9] = Cell Viability - LYMP1-002 - Assay at 16 hr (AID 948)
In short: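 Human lymphoblastoid cells (LYMP1-002), 2500/well, were preincubated 5 hr at 37 C, then exposed to compounds for 16 hr at 37 C in complete medium. Cellular ATP was read by CellTiter-Glo luminescence after 30 min at room temperature; AC50 from Hill fits.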

[10] = MultiTox-Fluor Cytotoxicity Assay - LYMP1-002 - Live Cells (AID 955)
In short: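 After 16 h compound exposure at 37 C, live LYMP1-002 lymphoblastoid cells (2500/well) were quantified by cleavage of cell-permeant GF-AFC substrate, read at 405/510 nm after 60 min. Concentration-response fitted with Hill equation for AC50.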

[11] = target: Guanine nucleotide-binding protein G(i) subunit alpha-1 (Homo sapiens) (UniProt P63096); assay: qHTS Assay for Inhibitors of RGS12 GoLoco Motif Activity (Green Fluorophore) (AID 879);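 further: negative values mean loss of peptide binding seen as reduced polarization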
Chain of Guanine nucleotide-binding protein G(i) subunit alpha-1 (Homo sapiens) (P63096 whole entry, looked up): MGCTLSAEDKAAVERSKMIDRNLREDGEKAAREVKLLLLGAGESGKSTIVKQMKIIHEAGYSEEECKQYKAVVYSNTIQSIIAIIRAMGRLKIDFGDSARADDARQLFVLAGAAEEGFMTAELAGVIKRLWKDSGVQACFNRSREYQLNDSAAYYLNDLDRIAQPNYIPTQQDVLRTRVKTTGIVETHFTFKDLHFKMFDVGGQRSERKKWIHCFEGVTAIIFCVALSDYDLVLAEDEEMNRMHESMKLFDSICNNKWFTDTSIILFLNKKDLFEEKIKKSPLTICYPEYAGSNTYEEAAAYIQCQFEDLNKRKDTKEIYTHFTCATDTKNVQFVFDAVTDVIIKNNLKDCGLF
In short: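 A drop in FITC polarization marked displacement of the FITC-tagged RGS12 GoLoco peptide (10 nM) from Gαi1 (50 nM). Compounds were incubated 10 min at room temperature in Tris pH 7.5 buffer containing 150 mM NaCl, 0.1 mM GDP and 0.05% NP40; unlabeled peptide titration served as control.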

[12] = target: Cytochrome P450 3A4 (Homo sapiens) (UniProt P08684); assay: qHTS Assay for Activators of Cytochrome P450 3A4 (AID 885); further: nearly all actives have a fitted effect of over 65% in size
In short: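 CYP3A4 activity: Luciferin-PPXE O-dealkylation, 25uM substrate, 200mM KPO4, RT throughout. Read-out is luciferase luminescence; higher values reflect activation.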

[13] = target: Cytochrome P450 2C19 (Homo sapiens) (UniProt P33261); assay: qHTS Assay for Inhibitors and Substrates of Cytochrome P450 2C19 (AID 899); further: nearly all actives have a fitted effect of over 60% in size
Chain of Cytochrome P450 2C19 (Homo sapiens) (P33261 whole entry, looked up): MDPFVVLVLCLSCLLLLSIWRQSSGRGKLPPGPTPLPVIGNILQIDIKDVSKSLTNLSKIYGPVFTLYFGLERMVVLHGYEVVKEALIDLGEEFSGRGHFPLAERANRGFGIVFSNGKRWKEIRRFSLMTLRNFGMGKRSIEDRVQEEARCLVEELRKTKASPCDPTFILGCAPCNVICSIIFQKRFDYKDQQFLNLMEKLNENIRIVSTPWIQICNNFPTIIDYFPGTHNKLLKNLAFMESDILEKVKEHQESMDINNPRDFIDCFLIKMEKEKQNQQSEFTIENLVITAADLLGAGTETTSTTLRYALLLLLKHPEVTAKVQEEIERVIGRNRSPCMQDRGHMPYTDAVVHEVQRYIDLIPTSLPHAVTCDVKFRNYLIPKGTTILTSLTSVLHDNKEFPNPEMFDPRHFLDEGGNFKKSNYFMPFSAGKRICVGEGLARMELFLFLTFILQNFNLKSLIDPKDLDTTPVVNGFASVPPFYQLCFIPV
In short: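 NADPH-dependent conversion of Luciferin-H EGE (10uM, at KM) by 5nM enzyme in 50mM KPO4, 60 min at 37C following 10 min compound preincubation. Stopped with luciferin detection buffer; luminescence read after 20 min.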

[14] = qHTS Assay for Identification of Small Molecule Agonists for Thrombopoietin (TPO) Signaling Pathway (AID 917)
In short: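 First, Ba/F3 cells with human TPO receptor were held overnight without IL-3. Next, compounds and TPO (26 pM final) were added. After 24 hrs at 37 C, luciferase detection reagent was added and luminescence measured following 10 min at room temperature.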

[15] = target: Muscarinic acetylcholine receptor M1 (Rattus norvegicus) (UniProt P08482); assay: qHTS Assay for Antagonists of Acetylcholine Muscarinic M1 Receptor: Kinetic Measurement of Intracellular Calcium Response (AID 943);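 further: Fluo-4 calcium signal as peak divided by basal fluorescence over 4 min; series mostly up to about 35 µM; nearly all actives have a fitted effect of over 75% in size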
Chain of Muscarinic acetylcholine receptor M1 (Rattus norvegicus) (P08482 whole entry, looked up): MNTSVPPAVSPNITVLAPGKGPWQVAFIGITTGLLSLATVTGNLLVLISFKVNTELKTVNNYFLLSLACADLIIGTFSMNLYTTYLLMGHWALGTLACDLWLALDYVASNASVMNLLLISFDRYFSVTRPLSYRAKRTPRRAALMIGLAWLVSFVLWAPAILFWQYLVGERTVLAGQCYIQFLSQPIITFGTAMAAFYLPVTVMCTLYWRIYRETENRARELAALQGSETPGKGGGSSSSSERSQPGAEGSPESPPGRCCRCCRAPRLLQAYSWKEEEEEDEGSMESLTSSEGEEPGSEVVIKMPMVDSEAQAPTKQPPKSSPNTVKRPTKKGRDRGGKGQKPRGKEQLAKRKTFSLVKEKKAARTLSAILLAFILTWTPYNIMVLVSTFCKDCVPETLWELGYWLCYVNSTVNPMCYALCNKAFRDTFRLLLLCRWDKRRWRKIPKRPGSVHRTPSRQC
In short: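 Antagonism measured as reduction of carbachol-evoked (EC80, 100 nM final) calcium flux in rat M1-CHO cells after 10 min compound exposure. Fluo-4 signal read kinetically; ratio of maximal to basal fluorescence.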

[16] = target: Muscarinic acetylcholine receptor M1 (Rattus norvegicus) (UniProt P08482); assay: qHTS Assay for Antagonists of Acetylcholine Muscarinic M1 Receptor: Measurement of IP-One Response (AID 944); further: nearly all actives have a fitted effect of over 75% in size
In short: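 IP1 accumulation measured via TR-FRET between d2-IP1 and Eu-cryptate anti-IP1 antibody after carbachol (200 nM, EC80) stimulation for 30 min; rat M1-transfected CHO cells received compound 10 min before agonist.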

[17] = target: Pyruvate kinase (Leishmania mexicana) (UniProt Q27686); assay: qHTS Validation Assay for Inhibitors of Leishmania Mexicana Pyruvate Kinase (AID 945)
Chain of Pyruvate kinase (Leishmania mexicana) (Q27686 2-499 E452W): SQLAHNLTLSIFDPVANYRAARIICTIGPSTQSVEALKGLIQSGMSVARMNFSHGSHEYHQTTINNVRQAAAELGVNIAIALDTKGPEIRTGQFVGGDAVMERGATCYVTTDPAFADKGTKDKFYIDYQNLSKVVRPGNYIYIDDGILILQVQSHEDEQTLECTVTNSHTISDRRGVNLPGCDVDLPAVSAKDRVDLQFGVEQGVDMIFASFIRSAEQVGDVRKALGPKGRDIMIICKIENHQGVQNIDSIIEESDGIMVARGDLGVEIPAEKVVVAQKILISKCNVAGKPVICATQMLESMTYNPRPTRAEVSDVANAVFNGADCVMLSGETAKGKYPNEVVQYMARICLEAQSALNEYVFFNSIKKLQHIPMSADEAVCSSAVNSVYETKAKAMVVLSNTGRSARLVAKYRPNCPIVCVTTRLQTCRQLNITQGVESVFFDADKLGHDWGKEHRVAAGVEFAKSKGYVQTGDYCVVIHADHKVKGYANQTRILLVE
In short: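 Substrate mix (0.5 mM PEP, 0.1 mM ADP, 7 mM MgCl2, 50 mM KCl, pH 7.2 imidazole) received compound by pin tool, then 0.2 nM LmPYK E451W. After 1 h at room temperature, PKLight was added and luminescence measured.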

[18] = target: Pyruvate kinase PKM (Homo sapiens) (UniProt P14618); assay: qHTS Assay for Activators of Human Muscle Pyruvate Kinase (AID 954; active means well fitted curve in the direction sought with a large enough effect, not every such curve was filed as active)
Chain of Pyruvate kinase PKM (Homo sapiens) (P14618 whole entry, looked up): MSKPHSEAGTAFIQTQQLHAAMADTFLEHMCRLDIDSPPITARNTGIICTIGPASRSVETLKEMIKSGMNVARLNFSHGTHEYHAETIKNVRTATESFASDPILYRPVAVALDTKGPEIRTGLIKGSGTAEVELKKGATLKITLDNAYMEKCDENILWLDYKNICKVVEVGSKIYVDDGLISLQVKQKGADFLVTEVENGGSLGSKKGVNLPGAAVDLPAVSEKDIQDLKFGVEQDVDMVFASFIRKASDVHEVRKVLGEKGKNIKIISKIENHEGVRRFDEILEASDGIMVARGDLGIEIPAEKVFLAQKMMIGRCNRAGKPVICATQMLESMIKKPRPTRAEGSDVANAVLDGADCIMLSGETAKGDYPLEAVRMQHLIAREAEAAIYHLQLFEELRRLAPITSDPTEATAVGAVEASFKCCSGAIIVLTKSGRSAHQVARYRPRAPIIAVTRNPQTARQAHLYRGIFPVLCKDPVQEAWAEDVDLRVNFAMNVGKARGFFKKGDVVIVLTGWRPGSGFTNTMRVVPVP
In short: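 A coupled luminescent readout tracked ATP made from ADP by purified PKM2. Final conditions included 0.1 nM enzyme, PEP and ADP at 0.5 and 0.1 mM, pH 7.2 imidazole buffer with BSA, and a one-hour room-temperature reaction.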

[19] = Confirmation and Secondary Assay for Modulators of Hemoglobin Beta Chain Splicing at IVS2 654 locus (AID 910);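 further: per-well total GFP intensity by laser scanning cytometry after 2-day treatment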
In short: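 HeLa cells stably carrying EGFP interrupted by mutant beta-globin IVS2-654 intron (CMV-driven) were treated with compound for 2 days at 37C; corrected splicing was scored as total peak GFP intensity per well (488 nm excitation, 500-520 nm emission).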

[20] = Confirmation and Secondary Assay for Modulators of Hemoglobin Beta Chain Splicing at IVS2 705 locus (AID 930);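 further: HeLa cells stably expressing the EGFP-705 splicing reporter; GFP fluorescence per well restored by corrected splicing of the IVS2-705 intron in EGFP; series mostly up to about 46 µM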
In short: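 HeLa EGFP-705 reporter; 500 cells/well, o/n 37C 5% CO2; cpd 2 d; 488 ex/500-520 em laser scan; total peak GFP intensity/well. Ref: 500 nM […] antisense PNA.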

Measured: outcome

COc1ccc(CCC(=O)c2c(O)cc(O[C@@H]3O[C@H](CO)[C@@H](O)[C@H](O)[C@H]3O[C@@H]3O[C@@H](C)[C@H](O)[C@@H](O)[C@H]3O)cc2O)cc1O
inactive: [1] | [2] | [3] | [4] | [5] | [6] | [7] | [8] | [9] | [10]

CC(C)C[C@H](NC(=O)[C@@H]1O[C@H]1C(=O)O)C(=O)NCCCCN=C(N)N
inactive: [11] | [12] | [13] | [14] | [15] | [16] | [17] | [18]

C[C@]1(C2CCCC2)Cc2cc(OCC(=O)O)c(Cl)c(Cl)c2C1=O
inactive: [11] | [12] | [14] | [15] | [16] | [17] | [18]

O=C(/C=C/C=C/c1ccc2c(c1)OCO2)N1CCCCC1
inactive: [12] | [19] | [20]

CCOC(=O)C(CCc1ccccc1)NC(C)C(=O)N1Cc2ccccc2CC1C(=O)O (stereo not given)
inactive: [5] | [19] | [20]

C=C1C[C@]23C[C@@]1(O)CC[C@H]2[C@@]12C=C[C@H](O)[C@@](C)(C(=O)O1)[C@H]2[C@@H]3C(=O)O
inactive: [1] | [2] | [3] | [4] | [6] | [7] | [8] | [9] | [10]
